Measurements: the OligoGym collection

biological target: GLIS2; test: pooled miR-30 sensor sort-seq; sequence = guide strand; details: shRNA
Further: reference of the scale not given here.

Row | Sequence | sensor-assay potency score (higher = more potent)
1 | TTGGAATAGCGCTTGTTGCAGC | -0.438
2 | TTCTCGTTGGTGTGTGTGCGGA | -0.632
3 | TATTGTTATAGTCATTAGCTTA | -0.656
4 | TAGAAAGGCACTTAGAACCTGT | 0.24
5 | TGGATGAGCATCTTGTACCTGG | -0.352
6 | TAAAACTCTATGCTAACAGCAA | -0.574
7 | ATCGTTGACATGGTCCACCAGG | -0.948
8 | TTTCACAGAAGAGTTTCCGTTC | 0.4
9 | TTTATAAACTTCCTCTCCCATG | -1.13
10 | TTTTTTTAAAACTCTATGCTAA | -0.424
11 | TAGTCATTAGCTTATCTCTTTT | -1.29
12 | ATAGTCATTAGCTTATCTCTTT | -0.353

biological target: GLP1R; test: as above; details: shRNA

Row | Sequence | sensor-assay potency score (higher = more potent)
13 | TTCCTTGCACATCACATGCCTC | -0.533
14 | TTGATGTCTGTCTTGCACATGA | -0.0737
15 | TTGGAGTTCCTGGTCCAGCAGC | -1.12
16 | TTTGATGTCTGTCTTGCACATG | -0.835
17 | ATGAGCAGAAACACCAGGCGGC | -0.579
18 | TTGCAGAACAAGTCTGTGGCAG | 0.187
19 | TTCAGGTGGATGTAGTTCCTGG | -0.141
20 | TTATATCCTATTATTTTCCTTG | -0.237
21 | TTGATGAAGACGGACAATGCTC | -0.64
22 | TATCCTATTATTTTCCTTGCAC | 0.182
23 | TAGTTCATGTTGGAGTTCCTGG | -0.642
24 | TTTTGCAGCCACGAACTCCTTG | 0.187

biological target: GLRA3; test: as above; details: shRNA

Row | Sequence | sensor-assay potency score (higher = more potent)
25 | TGACTTTGCATAGCTAACCAAA | -1.29
26 | TATTCTTTCTCTTTCGTCGAAA | -0.712
27 | TTGCATGTGACATTAACTGGAG | -0.491
28 | TAGGCTGTGAAGCTGAATCGGC | -0.0399
29 | TAGCTTTGACATATGAAACTTT | -0.212
30 | TTGCTTGTAGACATGGTCCCAT | 0.533
31 | TATACATGTTTGTACATCCATG | -1.26
32 | TTCGAGATCTTGCACTGTCTGT | -0.307
33 | TTCTTCTTTCAACAGAAACTGG | -0.833
34 | TTATTCTTTCTCTTTCGTCGAA | 0.181
35 | TAGCATTGAATTACAAATCAAG | -1.08
36 | TAACATATAAACACATTGGCAG | -0.00869

biological target: GNAQ; test: as above; details: shRNA

Row | Sequence | sensor-assay potency score (higher = more potent)
37 | TTTAAGAACAGAATAACCGAGG | -0.0655
38 | TTGTGCATGAGCCTTATTGTGC | -1.26
39 | TTGAGTGTGTCCATGGCTCTGA | 0.188
40 | TTGTATGGGATCTTGAGTGTGT | 0.798
